Records with an inconclusive call do not appear. Calls of active or inactive are those of the source.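 How the source made its calls, unless noted: active means viability at or below 27.92% in each of two runs, the all-compound median minus 4 SD; inconclusive means no clear call, values can overlap the other calls; inactive means the rest.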
Legend:
[1] = reducers of endogenous Her2 protein level, primary screen, SKBR3 breast tumor cells, AlphaScreen, ATP viability (AID 461;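 active means Her2 level under about 52% in both replicate screens, with viability over 70% of control, limit read from the data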;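 on Her2 level: lower value means less Her2 protein in the cells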;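 on viability: percent of carrier control wells set as 100% viability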); settings: 18-24 h, measured here: SKBR3 viability, ATP luminescence, at 10 µM
[2] = target: Receptor tyrosine-protein kinase erbB-2 (Homo sapiens) (UniProt P04626); test: as above; settings: 18-24 h, at 10 µM, stronger effect = lower value
[3] = SK-BR-3 cell growth inhibitors, pilot screen, 24 h, human (AID 572;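 active means viability at or below 10% of carrier control in both of two separate runs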;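 further: compound exposure lasted between 18 and 24 h rather than exactly 24 h; 100% = carrier-treated control wells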); settings: SK-BR-3 viability, CellTiter-Glo luminescence, at 10 µM, stronger effect = lower value
[4] = HUVEC growth inhibition – cell-based, human, primary screen (AID 575;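 active means viability at or below 30% in both replicate assays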;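 further: 100% = median of untreated cell wells with 0.1% DMSO on each plate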); settings: HUVEC proliferation, CellTiter-Glo luminescence, 72 h; at 10 µM; stronger effect = lower value
[5] = growth inhibitors of H69AR lung tumor, primary screen, human, duplicate replicates (AID 580;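 active means viability at or under a set limit in both replicates, limit being median viability minus 3 SD, cut at about 48% in these data, passing the limit was not always enough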;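 further: 100% = mean luminescence of untreated wells and 0% = no signal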); settings: H69AR lung tumor cells viability, ATP luminescence, 72 h; at 10 µM; stronger effect = lower value
[6] = reversal of MRP1-mediated doxorubicin resistance, pilot screen, H69AR cells, doxorubicin co-treatment (AID 601;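 active means viability loss from added drug above about 55%, and viability with drug at most 40%, in both replicates, limit read from the data, passing the limit was not always enough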); settings: CellTiter-Glo, 72 h, at 10 µM; for differential viability (reversal): stronger effect = higher value
[7] = 384-well plate pilot, post-Golgi transport modulator project, inhibition of yeast transport mutant growth (AID 636; in the data active means inhibition above about 31%); settings: absorbance 615 nm, about 18 h, stronger effect = higher value
[8] = growth suppression of yeast trafficking mutant, preliminary HTS, modulators of trafficking downstream of Golgi apparatus project, 1536-format plate, OD 615 nm (AID 637; in the data active means inhibition above about 30%); settings: yeast transport mutant growth, absorbance 615 nm, 18 h; stronger effect = higher value
[9] = OD615 S. cerevisiae growth inhibition, permissive medium, pilot counter-assay, permissive growth control for S. cerevisiae lifespan shortening project (AID 705;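 active means growth inhibition above 25% in both replicates, a cutoff set 3 SD above the mean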); settings: OD615, 24 h, at 10 µM, stronger effect = higher value
[10] = Restrictive medium S. cerevisiae growth inhibition, OD615, pilot screen of yeast lifespan reduction project, restrictive growth control (AID 706;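 active means growth inhibition above a set limit, 3 SD over mean compound inhibition, in both replicates, cut at about 43% in these data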;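 further: modified DeaD lifespan yeast strain shifted to restrictive glucose medium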); settings: OD615, 48 h, at 10 µM, stronger effect = higher value
[11] = viability gain of MRP-1-high H69AR cells under doxorubicin, pilot screen, MRP-1 activator project, CellTiter-Glo, duplicate (AID 807;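 active means viability increase at or above a cutoff of the median across tested compounds plus 3 SD, cut at about 8.5% in these data, passing the limit was not always enough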;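 further: compound pretreatment 18-22 h then 72 h combined with doxorubicin; 0% = doxorubicin alone and 100% = vehicle without doxorubicin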); settings: H69AR viability with doxorubicin, CellTiter-Glo luminescence; at 10 µM; stronger effect = higher value
[12] = growth suppression of beta-catenin knockout HCT116, pilot screen, human colon tumor cells (AID 823;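 active means cell viability at or below a set limit in both duplicate runs, the limit being the all-compound median minus 4 SD, cut at about 23% in these data, passing the limit was not always enough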;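 further: 0% = wells killed by 20 µM Hyamine and 100% = untreated DMSO cell wells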); settings: CellTiter-Glo, 60 h, at 10 µM, stronger effect = lower value
[13] = growth suppression of PTEN-deleted HCT116, pilot screen, cell-based, HCT116 clonal line, CellTiter-Glo (AID 824); settings: 60 h, at 10 µM, stronger effect = lower value;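 further: 0% = 20 µM Hyamine control and 100% = vehicle cell control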
[14] = inhibitors of the yeast RAM network, pilot screen, dse1pr::URA3 reporter, 5-FOA selection (AID 869;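 active means inhibition over a set limit, the all-compound mean plus 3 SD, in both replicate runs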;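 further: 0% = DMSO wells with no growth and 100% = 10 µM 1-NA-PP1 with full growth; RAM network block rescues cells from 5-FOA so hits raise OD615 growth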); settings: S. cerevisiae dse1pr::URA3 5-FOA growth, OD615, 2 d; at 10 µM; stronger effect = higher value; strain carries analog-sensitive mutant Cbk1 kinase
[15] = RAM signaling pathway blockade in yeast – S. cerevisiae, Pdr1DBD-CYC8 efflux-inhibited sensitized strain, primary screen (AID 1298;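 active means RAM network inhibition above 8.4% in each of two replicates, 3 SD over the compound average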;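 further: 0% = DMSO untreated cells without growth and 100% = 10 µM 1-NA-PP1 full growth; higher means more yeast growth rescued from 5-FOA killing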); settings: S. cerevisiae cbk1-as DSE1-URA3 strain, 5-FOA growth OD615, 2 d; at 50 µM; stronger effect = higher value
[16] = H69AR cells + 2 uM doxorubicin, measured here: viability with 2 uM doxorubicin, stronger effect = lower value
[17] = H69AR cells, compound alone cytotoxicity

Sequence of Receptor tyrosine-protein kinase erbB-2 (Homo sapiens) (P04626 whole entry, looked up): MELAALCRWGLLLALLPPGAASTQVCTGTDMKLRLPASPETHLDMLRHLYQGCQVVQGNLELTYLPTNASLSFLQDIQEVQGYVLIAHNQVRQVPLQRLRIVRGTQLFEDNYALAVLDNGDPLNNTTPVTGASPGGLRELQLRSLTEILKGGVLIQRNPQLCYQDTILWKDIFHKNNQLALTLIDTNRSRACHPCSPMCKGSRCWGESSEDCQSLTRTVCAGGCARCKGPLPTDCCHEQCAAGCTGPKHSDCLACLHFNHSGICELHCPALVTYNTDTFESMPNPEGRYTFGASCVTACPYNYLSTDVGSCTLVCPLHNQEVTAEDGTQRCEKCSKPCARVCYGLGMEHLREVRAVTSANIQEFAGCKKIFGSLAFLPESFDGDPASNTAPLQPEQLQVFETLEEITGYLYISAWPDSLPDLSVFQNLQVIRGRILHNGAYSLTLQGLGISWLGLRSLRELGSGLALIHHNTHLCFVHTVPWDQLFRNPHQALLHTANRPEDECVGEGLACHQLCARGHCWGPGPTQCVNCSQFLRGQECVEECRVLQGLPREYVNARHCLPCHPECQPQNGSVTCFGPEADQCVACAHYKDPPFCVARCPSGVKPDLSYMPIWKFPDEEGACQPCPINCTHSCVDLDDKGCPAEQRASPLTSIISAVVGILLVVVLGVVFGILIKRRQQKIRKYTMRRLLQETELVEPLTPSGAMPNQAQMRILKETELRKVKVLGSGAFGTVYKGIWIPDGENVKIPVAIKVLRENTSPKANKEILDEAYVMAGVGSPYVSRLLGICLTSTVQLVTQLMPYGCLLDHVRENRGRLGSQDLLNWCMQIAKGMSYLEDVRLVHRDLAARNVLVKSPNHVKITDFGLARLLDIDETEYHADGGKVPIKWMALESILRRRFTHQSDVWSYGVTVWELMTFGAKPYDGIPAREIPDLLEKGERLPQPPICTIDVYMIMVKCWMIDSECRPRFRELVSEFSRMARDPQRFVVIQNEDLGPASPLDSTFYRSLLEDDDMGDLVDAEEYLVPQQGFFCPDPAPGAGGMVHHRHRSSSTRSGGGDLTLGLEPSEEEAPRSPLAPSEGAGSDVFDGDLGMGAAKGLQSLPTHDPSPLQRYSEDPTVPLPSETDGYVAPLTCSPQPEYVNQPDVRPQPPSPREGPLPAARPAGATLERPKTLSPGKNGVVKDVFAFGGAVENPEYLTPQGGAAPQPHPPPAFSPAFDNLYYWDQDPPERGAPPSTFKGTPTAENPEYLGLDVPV

| SMILES | viability [1] | Her2 level [2] | viability [3] | viability [4] | viability [5] | differential viability (reversal) ([6]; H69AR cells + 2 uM doxorubicin) | viability [6, 16] | viability [6, 17] | inhibition [7] | inhibition [8] | growth inhibition [9] | growth inhibition [10] | viability increase [11] | viability [12] | viability [13] | inhibition [14] | RAM network inhibition [15] |
| --- | --- | --- | --- | --- | --- | --- | --- | --- | --- | --- | --- | --- | --- | --- | --- | --- | --- |
| CCCn1cc(SCC(N)=O)c2ccccc21 | 86.5% | 102% (inactive) | 86.5% (inactive) | 90.6% (inactive) | 91.2% (inactive) | -13.4% (inactive) | 105% | 91.2% | -4.93% (inactive) | 4.83% (inactive) | -9.29% (inactive) | -15.9% (inactive) | -1.96% (inactive) | 100% (inactive) | 95.6% (inactive) | 0.545% (inactive) | 0.42% (inactive) |
| COc1cccc(-c2cc(C(=O)N3CCCCCC3)no2)c1 | 98.5% | 94% (inactive) | 98.5% (inactive) | 77.4% (inactive) | 85.9% (inactive) | 8.21% (inactive) | 77.7% | 85.9% | -5.2% (inactive) | 2.83% (inactive) | -12.5% (inactive) | -18.2% (inactive) | -0.05% (inactive) | 96.6% (inactive) | 90.9% (inactive) | 0.305% (inactive) | 0.68% (inactive) |
| CCOc1ccc(NC(=O)CN(c2cc(C)cc(C)c2)S(=O)(=O)c2c(C)noc2C)cc1 | 94% | 90.5% (inactive) | 94% (inactive) | 85.2% (inactive) | 74.7% (inactive) | 0.455% (inactive) | 74.2% | 74.7% | 1.67% (inactive) | -1.83% (inactive) | -19.5% (inactive) | -16.8% (inactive) | -3.54% (inactive) | 102% (inactive) | 97.2% (inactive) | 2.2% (inactive) | 8.99% (inactive) |
| O=C(Nc1ccc(CN2CCOCC2)cc1)c1cc2ccccn2n1 | 100% | 103% (inactive) | 100% (inactive) | 94.4% (inactive) | 94.7% (inactive) | -0.47% (inactive) | 95.2% | 94.7% | 0.38% (inactive) | 2.5% (inactive) | -4.72% (inactive) | 7.87% (inactive) | 2.39% (inactive) | 100% (inactive) | 95% (inactive) | 0.65% (inactive) | 1.45% (inactive) |
| CC(=O)OCCNc1cc(N2CCN(C)CC2)c2noc3c2c1C(=O)c1ccccc1-3 | 83% | 102% (inactive) | 83% (inactive) | 68.9% (inactive) | 66.9% (inactive) | -8.49% (inactive) | 75.4% | 66.9% | -1.54% (inactive) | 3.33% (inactive) | -7.97% (inactive) | -9.2% (inactive) | -6.89% (inactive) | 76.8% (inactive) | 73% (inactive) | 8.66% (active) | 12.4% (inactive) |

Source: PubChem BioAssay
